Over roughly 59,000 sequences, the read-out has its median near -0.00055; the lowest 2% begin near -2. Only a selection was taken, and the lowest values are over-represented in it overall.
Assay: Identification of proteins required for the processing of the EWS-FLI1 nascent transcript;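 also: robust z of luciferase light less the median z of siRNAs with the same seed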
Details: TC32 Ewing sarcoma NR0B1-luc vs CMV-luc (EWS-FLI1 target promoter against control promoter), 48 h; screened at 20 nM (by protocol)
Procedure: Ewing sarcoma (ES) cells depend on the EWS-FLI1 fusion transcription factor for cell survival. Using an assay of EWS-FLI1 activity and genome-wide siRNA screening we have identified proteins required for the processing of the EWS-FLI1 nascent transcript. Parallel genome-wide siRNA-mediated RNAi screens were conducted in Ewing sarcoma TC32 cell lines expressing a luciferase (luc) reporter protein driven by either the promoter of the EWS-FLI1 target gene NR0B1 (TC32-NR0B1-luc) or the CMV promoter (TC32-CMV-luc). Luciferase activity was assessed 48 hours post siRNA-transfection.
Twenty microl of serum-free media containing Lipofectamine RNAiMax (0.05 microl) was added to wells containing siRNA (0.8 pmol). Lipid and siRNA were allowed to complex for 45 min at ambient temperature before addition of 600 cells in RPMI-1640, 20% FBS to yield final transfection mixtures containing 20 nM siRNA in RPMI-1640, 10% FBS. Luciferase expression was measured using OneGlo (Promega, Madison, WI). The genome-wide screening campaign was conducted using Ambion's human genome library version 4.1 (Ambion, Austin TX). This library targets approximately 21000 human genes, three siRNAs per gene. Each siRNA is arrayed in an individual well of a 384-well plate. Parallel transfections were conducted in TC32-NR0B1-luc and TC32-CMV-luc cell lines and luciferase expression (OneGlo, Promega) was assayed 48 h later on a PerkinElmer Envision 2104 Multilabel plate reader (PerkinElmer, Waltham, MA). Qiagen's AllStars Negative control was incorporated on all screening plates for normalization (16 wells per plate). Qiagen, Germantown, MDsiGL4 was incorporated as a positive transfection control (16 wells per plate) on all plates. […] The raw luciferase data for the NR0B1- and CMV-luc screens were normalized and z-score-MAD transformed using standard methods (Chung et al., 2008). The miRNA-like seed sequence of every siRNA was determined and the median z-score for all siRNA sequences with the same seed sequence was calculated. This z-score was subtracted from the z-score associated with each siRNA with that seed sequence to generate a seed-adjusted z-score value (Z) that was used when the results for the three siRNAs corresponding to each gene were compared (Marine et al., 2012)

| Sequence | seed-corrected z-score |
| --- | --- |
| AAGAUAAUAAAAACGUAGG against SLC2A14 | 0.0262 |
| UAUGUUUCUCGUCUCAACA against DNM1P49 | -0.258 |
| UUACGGACAUCCGAUCUUC against DPYS | -0.0377 |
| UUUUGUCCCGGAACAUGCG against BCR | -0.22 |
| UGCAGUGGACCAUUUAUGC against SUN5 | -1.1 |
| UCUUUAUCUAGAGGCAUUC against LOC728040 | -2.35 |
| AAUAGAUUCAACAAGGGUG against BCL10 | 1.13 |
| UGUCUAAUAAGGCCUGAGC against ZFP3 | -0.177 |
| UUGAGUAAGAACUUUAUCC against SMAD1 | -2.45 |
| UGGUUGUUCAACGCUGUAG against MEA1 | -0.557 |
| AAACAGGAAGGUGCUAUCG against GALT | -0.3 |
| UCUUGAUACAGAUUCCAUC against RFX8 | 0.516 |
| AAUAGUUAUUUUGUUGAGC against C6orf52 | -0.622 |
| UGCUGCAUGACAUCCACCC against SORBS3 | 0.835 |
| UUCAUGACUCUUGCAUUCC against ZNF473 | -0.227 |
| AACCGGAUUAAGGAAAGUG against BTBD1 | -0.375 |
| UUUGAGCUUUCCUUAUUCC against CEP97 | 0.381 |
| UGCUGGGUCAGAUGUCUCC against ARHGAP9 | 0.0212 |
| UAUCGAUUUGGGUCGUAGC against GNL1 | 0.128 |
| UCCAUUGCAAUUGUGCCCA against MAGEA4 | -0.0267 |
| AUAGGCAAGAGUGACAAGC against CNGB3 | 0.169 |
| UUGUUUACAAUUGAAACUC against RPS7 | 2.49 |
| UCAUUGACAUUGGUCACGG against CYP27C1 | -0.22 |

| Sequence | seed-corrected z-score |
| --- | --- |
| UAUCCCAAUACAAAGUACU against RCE1 | -1.06 |
| AGAGAUACAAGGUUUGAUC against ARG2 | -0.0393 |
| UACGGUUCUUCCUGGUUGG against C1QA | 1.29 |
| UUCUGAGCAGGUUCUACUG against SGOL1 | -2.98 |
| UAUGGGCCGUGGACUCUCA against TPSAB1 | -0.127 |
| GCCGCGUACUUGUUGUUGC against IGLL1 | 0.951 |
| UUGACUAUAAGUAAGUCUC against STXBP5 | -2.91 |
| AUAGGUACUGCACUGCAGG against GPS2 | -0.377 |
| UUUGGUAUCUCCGACCACC against UCP2 | 0.898 |
| UGUUGAGUAGGUCCGUUCC against EPHA7 | 0.58 |
| AAUGCUAUAAAAUCCGUGG against C11orf95 | 0.671 |
| UUAGUUCCAUUUCCUACUC against TEX38 | -0.404 |
| UAGAGGCUCAUCAUAGAUG against GPATCH3 | -0.0793 |
| UGAUUAUUAGGUACUACCC against RCN2 | -2.4 |
| UUUCUUACCAUAGUUGUCC against TCF7L1 | 0.0239 |
| UUCAGAGUAAUGUCGACAU against RPL9 | -0.525 |
| UAUUAUUCGACUCAUGGUC against EFCAB2 | -2.54 |
| UUGUAAGCUGGAUCGAUCC against ACACB | 0.0997 |
| UAGAUGUUGACGCCCAUGG against MRPL54 | 0.63 |
| UCCGUUUUCCACGUAGUGC against FRMD1 | -0.836 |
| AAACUUUGGAUGUUUUUGG against PPBP | 0.549 |
| UAGGUAACUAUUUCUUCUC against CHURC1 | 1.33 |
| UUCUACUCUAGCAAUUUCC against NDC80 | -2.12 |

| Sequence | seed-corrected z-score |
| --- | --- |
| UUCUGGAUUCUGGGCAUCG against IFI6 | -0.197 |
| UGUCAUGCAAUAAGAAUCU against NLGN4Y | 0.297 |
| AAUUCAUCCAUGAUUCUGC against FAM134B | -0.291 |
| UUCAUUUGCUCGAUGGUUG against MAPK1 | 1.09 |
| UACUGAGUAGUAGUUGGGC against DISP3 | -2.25 |
| UGUGGAUUUUGGAUGCAGC against XKR5 | -0.21 |
| UCGAUUAAAACCGCGAUCG against PPP2R1B | -0.365 |
| AUGGGUAAGAUGUAUGUUG against ZFAND1 | -0.296 |
| AAAGUAAUAGAAGUGUUUG against MOB3B | 0.429 |
| UCUGGAGUUCUCAUUAGAC against IRF7 | 0.205 |
| UUUCAUCCUAGAAACUCCC against SLC45A3 | 0.412 |
| UUCGUUAGUUGUUCUAGGC against RB1CC1 | -2.96 |
| UUAGCUGCUAGAAACAAGG against CCNT1 | -2.99 |
| AUGUCCUUAAAUUCACUCU against GJB2 | -2.43 |
| AUAGGCAUAUGGUUAGGCC against SS18 | -2.03 |
| AAGCGGGAUGAAGAAAUCC against GSX2 | 3.22 |
| UACACUAGCAGUGACCAUG against MBOAT1 | 0.0459 |
| UGAACGUCCCGUCUGAGUG against SCT | -0.424 |
| AGUUUAUACAUUCUUUUCC against SPTLC1 | -0.145 |
| AAACUUAUAGAACUCACUG against CCDC148 | -0.143 |
| UCAUUGUCCGAUGCCUUGG against SLCO1B3 | -0.953 |

Reference: PubChem BioAssay AID1159506 (National Center for Advancing Translational Sciences (NCATS), 2015)
